Test results from publication PMC4081100, “A DNA-binding-site landscape and regulatory network analysis for NAC transcription factors in Arabidopsis thaliana”.

Biological target: T1, GST-ANAC092(1-176) (Arabidopsis thaliana, UniProt Q9FKA0 1-176)
T1 sequence: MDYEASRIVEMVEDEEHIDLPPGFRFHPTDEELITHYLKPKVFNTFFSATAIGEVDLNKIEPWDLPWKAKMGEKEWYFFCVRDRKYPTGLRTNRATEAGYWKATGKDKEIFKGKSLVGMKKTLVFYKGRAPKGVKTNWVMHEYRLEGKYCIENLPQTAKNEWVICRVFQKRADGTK
Assay: universal protein binding microarray (PBM); transcription factors of Arabidopsis thaliana; high values mean tight binding
Settings: protein: recombinant; tags: GST; chain copies: 2; dsDNA, one strand shown
Procedure, shortened: (§1)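 Protein amounts were determined by A280 or anti-GST western blot after glutathione–Sepharose 4B purification of GST-tagged proteins induced in cells, with zinc acetate included for zinc-finger proteins. Duplicate runs at 200 to 500 nM final were done on custom all-10-mer Agilent 4 × 180K arrays made double-stranded by primer extension. The normalised enrichment score (E-score) over gapped and ungapped 8-mers is the measure of binding.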

Row | Sequence | binding signal
1 | AGGTTACC | 0.0662 E-score
2 | GAGGGAAA | 0.11 E-score
3 | GGAGGAAA | 0.124 E-score
4 | GGGAAACC | 0.144 E-score
5 | CCTTTCCC | 0.088 E-score
6 | AGGTAACC | 0.148 E-score
7 | AGGGTAAC | 0.059 E-score

Biological target: GST-NTL6(1-168) (Arabidopsis thaliana, UniProt Q9SCK6 1-168)
Sequence (Q9SCK6 1-168): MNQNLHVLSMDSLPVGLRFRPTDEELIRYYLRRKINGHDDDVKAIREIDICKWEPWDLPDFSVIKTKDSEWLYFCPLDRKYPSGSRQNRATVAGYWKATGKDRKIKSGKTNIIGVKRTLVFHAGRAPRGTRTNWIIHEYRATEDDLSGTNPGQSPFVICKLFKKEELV
Assay: as above
Settings: protein: recombinant; tags: GST; chain copies: 2; dsDNA, one strand shown
Procedure, shortened: as §1

Row | Sequence | binding signal
8 | GAGGGAAA | 0.11 E-score
9 | GGAGGAAA | 0.146 E-score
10 | ATTCCCCC | 0.146 E-score
11 | CCTTTCCC | 0.11 E-score
12 | AGGTAACC | 0.105 E-score
13 | AGGGTAAC | 0.0788 E-score
14 | AGGTTTCC | 0.052 E-score

Biological target: T2, GST-ANAC019 NAC domain (Arabidopsis thaliana, UniProt Q9C932 14-162)
T2 sequence: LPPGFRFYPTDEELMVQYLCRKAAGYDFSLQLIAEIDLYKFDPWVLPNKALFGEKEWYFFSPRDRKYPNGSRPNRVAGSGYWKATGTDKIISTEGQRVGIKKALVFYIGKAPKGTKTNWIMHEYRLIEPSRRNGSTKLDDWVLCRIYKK
Assay: as above
Settings: protein: recombinant; tags: GST; chain copies: 2; dsDNA, one strand shown
Procedure, shortened: as §1

Row | Sequence | binding signal
15 | AGGTTACC | 0.0729 E-score
16 | GAGGGAAA | 0.154 E-score
17 | CCTTTCCC | 0.0681 E-score
18 | AGGTTTCC | 0.0846 E-score

Biological target: T3, GST-ANAC092(1-285) full length (Arabidopsis thaliana, UniProt Q9FKA0 1-285)
T3 sequence: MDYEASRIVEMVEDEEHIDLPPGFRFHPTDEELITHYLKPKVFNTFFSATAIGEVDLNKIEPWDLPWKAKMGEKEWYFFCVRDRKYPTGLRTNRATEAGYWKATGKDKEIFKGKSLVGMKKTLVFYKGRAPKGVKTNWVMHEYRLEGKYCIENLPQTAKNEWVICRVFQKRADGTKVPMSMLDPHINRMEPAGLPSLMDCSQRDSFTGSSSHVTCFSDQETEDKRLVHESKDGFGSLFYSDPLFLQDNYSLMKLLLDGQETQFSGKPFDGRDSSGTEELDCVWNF
Assay: as above
Settings: protein: recombinant; tags: GST; chain copies: 2; dsDNA, one strand shown
Procedure, shortened: as §1

Row | Sequence | binding signal
19 | AGGTTACC | 0.182 E-score
20 | TGAGTCAA | 0.0797 E-score
21 | ATTGACCG | 0.0505 E-score
22 | AGGTAACC | 0.137 E-score
23 | GTCGTTGA | 0.0529 E-score
24 | AGGGTAAC | 0.0751 E-score
25 | ACGGTCAA | 0.0716 E-score
26 | CTGGGTCA | 0.0748 E-score
27 | GGTCAATA | 0.0505 E-score
28 | GTCAAGAC | 0.0871 E-score

Biological target: T4, GST-NAP(1-166) (Arabidopsis thaliana, UniProt O49255 1-166)
T4 sequence: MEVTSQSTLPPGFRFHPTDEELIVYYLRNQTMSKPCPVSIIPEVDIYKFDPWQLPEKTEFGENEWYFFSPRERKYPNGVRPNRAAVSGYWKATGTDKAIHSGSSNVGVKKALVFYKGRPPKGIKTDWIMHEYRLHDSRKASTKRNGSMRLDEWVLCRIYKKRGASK
Assay: as above
Settings: protein: recombinant; tags: GST; chain copies: 2; dsDNA, one strand shown
Procedure, shortened: as §1

Row | Sequence | binding signal
29 | TACGGTCA | 0.0976 E-score
30 | GAGGGAAA | 0.0766 E-score
31 | AGTCGTCG | 0.119 E-score
32 | CAATTGAC | 0.054 E-score
33 | GGTCTTCA | 0.0664 E-score
34 | GACCGTCA | 0.0503 E-score
35 | GTCGTCAA | 0.0529 E-score
36 | ACGACCAA | 0.103 E-score
37 | GGGTTGAC | 0.0845 E-score
38 | CGGTCAAC | 0.118 E-score
39 | GGTCAATA | 0.0842 E-score
40 | ACATTGAC | 0.0505 E-score
41 | AAGTCGTC | 0.156 E-score
42 | ATGGGTCA | 0.0537 E-score
